Source: article PMC6925144, “A prospective compound screening contest identified broader inhibitors for Sirtuin 1” (Scientific Reports, 2019)
In all, about 3,200 compounds were measured (“TSA(without NAD+) / Primary screening (TSA) / delta Tm (K)”: median about -0.07, highest 2% from about 0.37 on). This is one part of a sample in which the highest values are shown more often than they occur.

Each compound was assayed against NAD-dependent deacetylase Sirtuin 1 (human, UniProt Q96EB6) (assay: primary screen, delta tm). Settings: 10 µM.
Chain of NAD-dependent deacetylase Sirtuin 1 (Q96EB6 2-747 limits assumed): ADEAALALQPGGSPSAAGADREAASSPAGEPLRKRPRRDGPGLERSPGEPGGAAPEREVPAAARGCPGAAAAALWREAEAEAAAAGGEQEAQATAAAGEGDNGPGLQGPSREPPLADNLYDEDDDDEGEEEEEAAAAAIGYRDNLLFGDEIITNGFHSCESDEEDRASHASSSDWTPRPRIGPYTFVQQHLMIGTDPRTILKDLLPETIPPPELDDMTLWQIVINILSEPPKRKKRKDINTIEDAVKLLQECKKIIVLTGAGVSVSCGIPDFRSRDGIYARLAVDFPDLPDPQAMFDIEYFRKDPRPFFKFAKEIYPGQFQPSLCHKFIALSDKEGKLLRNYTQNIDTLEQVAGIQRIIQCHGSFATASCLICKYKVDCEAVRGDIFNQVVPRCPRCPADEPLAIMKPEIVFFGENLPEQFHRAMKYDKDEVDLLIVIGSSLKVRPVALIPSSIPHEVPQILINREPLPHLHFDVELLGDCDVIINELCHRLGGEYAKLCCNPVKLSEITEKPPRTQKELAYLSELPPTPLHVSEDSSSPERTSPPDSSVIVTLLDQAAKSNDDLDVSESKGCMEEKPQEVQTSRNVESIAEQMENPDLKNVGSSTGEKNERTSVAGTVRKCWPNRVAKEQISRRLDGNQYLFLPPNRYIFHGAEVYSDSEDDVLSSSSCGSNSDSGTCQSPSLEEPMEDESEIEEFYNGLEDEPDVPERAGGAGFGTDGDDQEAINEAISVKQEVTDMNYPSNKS
Set-up: single well (n = 1)
Procedure: A total of 3,192 compounds extracted from the proposed lists were first screened by thermal shift assay (TSA), which determined a melting temperature shift (ΔTm) of Sirtuin 1 upon the addition of a test compound at a concentration of 10 µM (n = 1) with primary hit criteria of ΔTm > 0.45 K or ΔTm < −1.5 K. Primary hits (48 compounds) were retested in the same assay at three concentrations (5, 10, 20 µM, n = 4) for hit confirmation and for dose-dependency check. Secondary hits (41 compounds) were checked their selectivity for Sirtuin 1 based on counterscreening on unrelated protein targets (bovine carbonic anhydrase (CA) and recombinant SH2 domain of hABL1 kinase (ABL1)) at three different concentrations (5, 10, 20 µM, n = 4), which yielded 38 hit compounds, hereafter referred to as TSA hits. The TSA screening above was conducted in the absence of NAD+.

Row | Structure (SMILES) | TSA(without NAD+) / Primary screening (TSA) / delta Tm (K)
1 | O=C(Nc1ccc(OC(F)F)c(Cc2ccccc2)c1)C1=COCCO1 | -0.12 K
2 | Cc1ccc(N(C)S(=O)(=O)c2cccc(C(=O)NCCc3c[nH]c4ccccc34)c2)cc1 | 0.23 K
3 | COc1ccc(CN2C(=O)/C(=C/NNC(=O)CC34CC5CC(CC(C5)C3)C4)c3ccccc3C2=O)cc1 | 0.09 K
4 | O=C(NCc1cccc(NC(=O)C2CC2)c1)c1ccc(C(=O)c2ccccc2)cc1 | -0.11 K
5 | Cc1ccc(S(=O)(=O)N2CCN(C(=O)CSc3nnc(NCc4ccco4)s3)CC2)cc1 | 0.16 K
6 | CCOC(=O)c1ccc(S(=O)(=O)N2CCC(C(=O)OCC(=O)NCC34CC5CC(CC(C5)C3)C4)CC2)cc1 | -0.13 K
7 | O=c1cc(CSc2nnc(Nc3ccccc3)s2)c2ccc(O)cc2o1 | 0.38 K
8 | COc1cccc(C2C(C(=O)c3ccc(Cl)cc3)=C(O)C(=O)N2CCCN2CCOCC2)c1 (centres unmarked) | -0.12 K
9 | Cc1nc(N2CCC(C(N)=O)CC2)c2c3c(sc2n1)CCCCC3 | 0.78 K
10 | CC(=O)N(c1nn(CN2CCN(c3ccc(C(N)=O)cn3)CC2)c(=S)s1)C1CC1 | -0.23 K
11 | O=C(CC12CC3CC(CC(C3)C1)C2)NCC(=O)Nc1ccc(Sc2nc3ccccc3[nH]2)cc1 | 0.18 K
12 | O=C1/C(=C/NNC(=O)C23CC4CC(CC(C4)C2)C3)c2ccccc2C(=O)N1Cc1ccccc1 | 0.46 K
13 | O=C1NC(=S)N/C1=C/c1ccc(-c2ccccc2F)o1 | 0.05 K
14 | c1ccc(-c2[nH]c3ccccc3c2-c2ccccc2)cc1 | 0.45 K
15 | Cc1ccc(C(=Nc2c(C)cc(C)cc2C)c2ccc(C)cc2)cc1 | -0.04 K
16 | Cc1ccc(N(C)S(=O)(=O)c2cccc(C(=O)Nc3sccc3C(N)=O)c2)cc1 | 0.17 K
17 | COc1ccc(NC(C)c2ccc(S(C)=O)cc2)cn1 (centres unmarked) | -0.18 K
18 | Cc1sc2nc(CN3CCCC3)nc(N3CCC(C(N)=O)CC3)c2c1C | -0.12 K
19 | CC(=C/c1ccccc1)/C=N/NC(=O)c1cc(-c2ccc(C)cc2)n[nH]1 | 1.06 K
20 | Cc1nnc(CNC(=O)c2cc(-c3ccccc3)nc3c(C(N)=O)ncn23)s1 | -0.04 K
21 | NCC(N)C1CCC1 (centres unmarked) | -0.31 K
22 | NC(=O)C1CCN(c2ncnc3c2c(-c2ccccc2)cn3-c2cccc(C(F)(F)F)c2)CC1 | -0.07 K

Row | Structure (SMILES) | TSA(without NAD+) / Primary screening (TSA) / delta Tm (K)
23 | CC1CN(S(=O)(=O)c2cccc(C(=O)OCC(=O)COC(=O)c3cccc(S(=O)(=O)N4CC(C)OC(C)C4)c3)c2)CC(C)O1 (centres unmarked) | -0.11 K
24 | CC(=O)N1N=C(c2ccccc2)CC1c1ccc(Br)cc1 (centres unmarked) | -0.02 K
25 | Cc1ccc(N(C)S(=O)(=O)c2cccc(C(=O)Nc3ccccc3C(F)(F)F)c2)cc1 | -0.13 K
26 | CC(OC(=O)c1cccc(S(=O)(=O)NCc2ccccc2)c1)C(=O)NC12CC3CC(CC(C3)C1)C2 (centres unmarked) | -0.03 K
27 | COc1ccc(N(C)S(=O)(=O)c2cccc(C(=O)Nc3cccc(Br)c3)c2)cc1 | 0.38 K
28 | Cc1ccc(N(C)S(=O)(=O)c2cccc(C(=O)Nc3cccc(C#N)c3)c2)cc1 | 0.43 K
29 | Cc1sc2nc(-c3cccnc3)nc(N3CCC(C(N)=O)CC3)c2c1C | 0.25 K
30 | CCNC(=O)c1cccc(NC(=O)C2CCN(S(=O)(=O)c3cc(C(C)(C)C)ccc3C)CC2)c1 | 0.17 K
31 | O=C(NN/C=C1/C(=O)N(c2cccc(C(F)(F)F)c2)C(=O)c2ccccc21)c1cccc(S(=O)(=O)Nc2ccccc2Cl)c1 | 1.45 K
32 | Cc1ccc(OCC(O)Cn2c(C(F)(F)F)ccc(C(N)=O)c2=O)cc1 (centres unmarked) | -0.13 K
33 | CCn1c2ccccc2c2cc(NC(=O)C(C)OC(=O)c3cccc(S(=O)(=O)Nc4ccc(Cl)cc4)c3)ccc21 (centres unmarked) | 0.56 K
34 | c1coc(CNc2ncnc3ccsc23)c1 | 0.05 K
35 | COc1ccccc1NS(=O)(=O)c1ccc(NC(=O)CNC(=O)C23CC4CC(CC(C4)C2)C3)cc1 | 0.03 K
36 | COc1cc(/C=N/NC(=O)c2cc3c(s2)CCCC3)ccc1OCC(=O)Nc1ccc(C)cc1 | -0.22 K
37 | CC(Nc1cccc(C(N)=O)c1)C1CN(Cc2ccccc2)CCO1 (centres unmarked) | -0.18 K
38 | O=C(CCSc1ncccn1)Nc1c(Cl)cccc1Cl | -0.04 K
39 | NC(=O)C1CCN(C(=O)c2ccc3[nH]c4c(c3c2)CCCC4)CC1 | 0.17 K
40 | Cc1[nH]c2ccccc2c1CC(=O)Nc1cccc(-c2noc(=O)[nH]2)c1 | 0.07 K
41 | O=C(COC(=O)c1ccc(CNS(=O)(=O)c2ccc(F)c(Cl)c2)cc1)c1ccccc1 | -0.03 K
42 | CN(c1ccccc1)S(=O)(=O)c1cccc(NC(=O)c2cccc(C#N)c2)c1 | 0.13 K
43 | CN(c1ccccc1)S(=O)(=O)c1cccc(NC(=O)CCCc2c[nH]c3ccccc23)c1 | 0.52 K
44 | O=C1CCCN1C(=O)Cn1cnc2cc(Cl)ccc2c1=O | -0.11 K
